DT40 TDP1 CPT – growth inhibition of DT40 Tdp1-/-;hTDP1 cells with camptothecin (screen for TDP1 inhibitors); actives 12% (n = 420,000); chicken DT40 Tdp1-/-;hTDP1 cells + 20 nM CPT, ATP luminescence, 48 h; Potency, µM (doses to about 46.2 µM), most hits filed as inhibitors; note: nearly all actives have a fitted effect of over 55% in size
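Cell growth measured by CellTiter-Glo luminescence after a minimum 48 h, 37 C compound exposure with 20 nM CPT in Tdp1-knockout DT40 cells stably expressing hTDP1, seeded 400/well; qHTS titration format.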
SW480 rerep – inducers of DNA re-replication in SW480 colon cancer cells; SW480 DNA re-replication, Hoechst DNA content imaging, 48 h; Potency, µM (highest dose often 46.1 µM), actives largely listed as activators; actives 1.8% (n = 340,000); AID 624297; note: nearly all actives have a fitted effect of over 55% in size
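Quantitative HTS format with DMSO vehicle controls; 48 hr drug incubation at 37 C, then 40 min Hoechst staining and scanning imager measurement at 405 nm excitation.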
Chronic BCR inh – inhibitors of chronic active B-cell receptor signaling; ABC-DLBCL IkBa-CBG/CBR reporter, luminescence ratio, 4 h; AID 493014; actives 0.05% (n = 340,000); Potency, µM (series often up to 46.1 µM), most hits filed as inhibitors; active = well fitted inhibition curve with a large enough effect in the signal ratio, with a control signal flat, not every such curve was filed as active; inconclusive = small, poorly fitted or top-dose-only effect, or effect the other way, or a change in a side signal; the % refers to the signal ratio
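Compounds up to 46 uM were incubated four hours with TMD8 cells whose green CBG68 luciferase is fused to IkappaBalpha; red CBR luminescence normalised the signal, and concentration-effect curves were fitted to fusion, red and ratio data.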
DT40 TDP1 no CPT – qHTS for Inhibitors of human tyrosyl-DNA phosphodiesterase 1 (TDP1): qHTS in cells in absence of CPT; Potency, µM (titrated, usually from 46.2 µM), most hits filed as inhibitors; DT40 Tdp1-/- hTDP1 cells, no CPT, ATP luminescence, 48 h; actives 15% (n = 420,000); AID 686978, 2013; note: nearly all actives have a fitted effect of over 55% in size
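Growth kinetics read by CellTiter-Glo luminescence after ≥48 hr at 37 °C. Cells: DT40 Tdp1-/- stably carrying human TDP1, 400 per well, compound exposure in the absence of CPT (DMSO vehicle).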
MCF10A rereplic – DNA re-replication induction in MCF 10a cells; Potency, µM (top dose mostly 46.1 µM), most hits filed as activators; actives 2.9% (n = 350,000); MCF 10A DNA re-replication, Hoechst nuclear intensity, 48 h; AID 624296; note: nearly all actives have a fitted effect of over 50% in size
IL1B secr inh – inflammasome signaling inhibition, IL-1 beta readout | AID 743279 | THP-1 LPS/ATP IL-1B secretion, AlphaLISA, 16 h; hits give low values | actives 4.7% (n = 360,000) | activity change, % at 57.5 µM; in the data active = activity change below about -50%; inconclusive = mostly about -30% to -49%
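Secreted IL-1B measured by AlphaLISA bead assay after 16 h compound exposure of THP-1 cells; compounds (final up to 57.5 uM) added 1 h before LPS (250 ng/mL) and ATP (1.25 mM) stimulation; lower signal means less secretion.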
Numbers stand for hits; – = inactive; ? = inconclusive; · = no result given; ! = not confirmed by another sample; [ ] = another dose, or the depositor's remark. In the library only some 19% were active in any assay of this set; here they are far more common. Unless noted, calls come from the whole dose curve; as a rule, active = well fitted curve in the direction sought with a large enough effect; inconclusive = small, poorly fitted or top-dose-only effect, or another doubt; inactive = no such curve, though single readings can be large; an effect the other way counts as inactive or inconclusive.

SMILES | DT40 TDP1 CPT | SW480 rerep | Chronic BCR inh | DT40 TDP1 no CPT | MCF10A rereplic | IL1B secr inh
CCOc1ccc(-c2nc3cc(NC(=O)COc4cccc(C)c4)ccc3o2)cc1 | 3.7µM | · | · | 16µM | · | ·
Cn1c(O)c(/C=C2/C=CC=N2)c(=O)[nH]c1=O | 16µM | – | ? | 16µM | – | ?
CCOC(=O)C1(CCc2ccccc2)CCN(Cc2cccc3cnccc23)CC1 | ? | ? | ? | ? | ? | -111
O=C1CC(N2CC=C(c3ccccc3)CC2)C(=O)N1c1ccc(F)cc1 (configuration not stated) | 15µM | – | ? | 18µM | – | –
CCOC(=O)N1CCC(NC(=O)CCc2nc(C3=CCN(C)CC3)no2)CC1 | – | – | – | – | – | -63!
CCOC(=O)C1(CCc2ccccc2)CCN(Cc2cccc3c2OCO3)CC1 | ? | ? | ? | 9.2µM | – | -85
CCC(C)/C=C(C)/C=C/C1=CC2=C(Cl)C(=O)C(C)(OC(C)=O)C(=O)C2=CO1 (configuration not stated) | 15µM | – | – | ? | ? | –
CC(C)CN1CCN(Cc2ccc(F)cc2Cl)CC1CCO (configuration not stated) | – | – | – | – | – | –
CCN(CC)C(=O)c1ccc(NC(=O)COc2ccccc2F)cc1 | – | – | – | – | –[9.22 µM] | –
COc1cc2c(cc1OC)-c1c(OC)c(OC)c(C=O)c3c1[C@H](C2)N(C)CC3 | – | · | · | ? | · | ·
CN(C)CCO | – | · | · | – | · | ·
COC(=O)[C@@H]1[C@H]2CC[C@@H](C[C@H]1OC(=O)c1ccccc1)N2C | – | · | · | – | · | ·
COc1ccc(C(c2nnnn2-c2ccc(OC)cc2)N2CCC(n3c(=O)[nH]c4ccccc43)CC2)cc1 (configuration not stated) | 18µM | · | · | 9.2µM | · | ?
COC(=O)C1=C(c2ccc(OC)c(OC)c2)C[C@@H]2CC[C@H]1N2C(=O)NCc1cc(C)oc1C(F)(F)F | – | –[9.22 µM] | – | – | – | –
Cc1ccc(C2=CCNCC2)cc1 | – | – | – | – | ? | –
O=C1NC(=O)N(CCc2ccc(F)cc2)C(=O)/C1=C\C=C\c1ccccc1 | 2.3µM | – | – | 3.7µM | 4.1µM | –
CCN(CC)C(=O)c1ccc(NC(=O)CCn2nc(-c3ccc(Cl)cc3)c3ccccc3c2=O)cc1 | ? | · | · | 18µM | · | ·
Cc1ccc(OCC(=O)N2CCN(Cc3ccc(F)cc3)CC2)cc1 | – | · | · | – | · | ·
O=C(NC1CCCCC1)N1Cc2cc(-c3cccc(F)c3)ccc2-n2nncc2C1 | – | · | · | ? | · | ?
Clc1ccc2c(c1)C(OC1CN3CCC1CC3)c1ccccc1CS2 (configuration not stated) | 16µM | ? | ? | 15µM | ? | -104
CC(C)(C)C(=O)N1Cc2cc(-c3ccccc3)ccc2-n2nncc2C1 | 16µM | · | · | ? | · | –
CC[C@H](C)/C=C(C)/C=C/C1=CC2=C(Cl)C(=O)[C@@](C)(OC(C)=O)C(=O)C2=CO1 | ? | – | · | ? | – | –
Cc1ccccc1OCC(=O)N1CCN(CCc2ccccn2)CC1 | – | · | · | – | · | ·
CCN(CC)c1ccc(CN2CC=C(c3ccc(F)cc3)CC2)cc1 | 18µM | – | – | 18µM | ? | –
Nc1ncnc2c1ncn2[C@@H]1O[C@H](COP(=O)(O)CP(=O)(O)O)[C@@H](O)[C@H]1O | 4.1µM | – | · | ? | – | –
SMILES | DT40 TDP1 CPT | SW480 rerep | Chronic BCR inh | DT40 TDP1 no CPT | MCF10A rereplic | IL1B secr inh
COc1ccc(CN2CC=C(c3ccc(F)cc3)CC2)cc1Br | ? | – | – | 29µM | ? | –
FC(F)(F)c1cccc(C2NCc3ccccc3-n3cccc32)c1 (configuration not stated) | – | – | – | ? | ? | -88
O=C(COc1ccccc1F)N1CCN(Cc2cc(=O)n3nc(-c4ccccc4Cl)sc3n2)CC1 | ? | · | · | 15µM | · | ·
CCc1cc(=O)[nH]c(SCCCF)n1 | – | – | – | – | – | –
CCOC(=O)C1(C)CCN1C(=O)c1cc(OC)c(OC)c(OC)c1 (configuration not stated) | ? | · | · | ? | · | –
CCN1C[C@]2(COC)[C@H](O)C[C@H](OC)[C@]34C1C([C@H](OC)[C@H]23)[C@]1(OC(C)=O)C2[C@@H](OC(=O)c3ccccc3)C(O)(C[C@H]24)[C@@H](OC)[C@@H]1O | – | – | · | – | – | ·
O=c1c(F)cn(C2CCCO2)c(=O)n1Cc1c(F)cccc1Cl (configuration not stated) | – | – | – | ? | – | –
COc1ccc(-c2nn(CCC#N)cc2C(=O)Nc2cccc([N+](=O)[O-])c2)cc1OC | – | – | – | – | – | –
Cc1ccccc1-c1nn2c(=O)cc(CN3CCN(C(=O)COc4ccccc4Cl)CC3)nc2s1 | 18µM | · | · | 8.2µM | · | ·
Cc1cc2c(cc(C(=O)N3CCC(C(=O)NC4CCCC4)CC3)n2Cc2c(F)cccc2Cl)o1 | 18µM | – | – | 23µM | – | –
CCn1nc(-c2ccccc2)nc2c(=O)n(C)c(=O)nc1-2 | 1.3µM | ? | ? | 2.6µM | 1.5µM | -114
Cc1c(C(=O)N2CCC3(CC2)OCCO3)oc2ccc(S(=O)(=O)N3CCCCC3)cc12 | ? | – | ? | ? | ? | –
CS(=O)(=O)c1ccc(C2=C(CNC(=O)c3cccnc3)[C@H]3CC[C@@H](C2)N3Cc2ccccc2)cc1 | – | · | · | – | · | –
NCC(CC(=O)O)c1ccc(Cl)s1 (configuration not stated) | – | · | · | – | · | ·
Cc1nc2ccc(Nc3nc4cc(S(=O)(=O)N5CCOCC5)ccc4o3)cc2s1 | 16µM | 18µM | – | 18µM | ? | –
CC(C)(OOC1(c2ccccc2)NC(=O)c2ccccc21)c1ccccc1 (configuration not stated) | ? | · | · | 18µM | · | –
COc1ccc(-c2ccc3c(c2)CN(C(=O)NC2CCCCC2)Cc2cnnn2-3)cc1 | ? | · | · | ? | · | -53
COC(=O)C1=C(c2cccc(OCc3ccccc3)c2)C[C@@H]2CC[C@H]1N2C(=O)NCc1ccc(OC)cc1 | 12µM | – | – | 16µM | ? | –
OC[C@H]1OC(O)C[C@@H](O)[C@@H]1O (some centres not stated) | – | – | – | – | – | –

Screening results: PubChem BioAssay, National Center for Advancing Translational Sciences (NCATS)
